Some test systems named below: NCI-H23 lung; NCI-H226 lung; NCI-H322M lung; NCI-H460 lung; HOP-92 NSCLC; NCI-H522 lung; A549/ATCC NSCLC; 786-0 renal; COLO 205 colon.
Holding throughout (test): NCI-60 one-dose screen, 48 h (100 = growth as untreated, 0 = no growth, -100 = all killed)
Details in all cases: 10 µM

The structures appear in SMILES notation. About 83,000 compounds went through this panel and 20% of them were active in at least one assay; those are over-represented in the sample as a whole.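 Growth was measured after 48 h exposure to one concentration of compound in 96-well plates. Values under 10 count as active.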 Values without a mark were called inactive. The source made the active and inactive calls.

Take `CCC1(C)OC(=O)NC1=O` (stereo not given): the growth in the assay with NCI-H23 lung is 96%; with NCI-H226 lung, 93.1%; in the assay with NCI-H322M lung, 105%; in the assay on NCI-H460 lung it was 111%; in the assay on HOP-92 NSCLC, 93.2%; in the assay with NCI-H522 lung, 84.5%. Besides, the growth in the assay with A549/ATCC NSCLC is 79.2%; with 786-0 renal it was 99.6%; in the assay on COLO 205 colon it was 103%.
For `CCN(CC)CCn1c(=N)n(CC(O)c2ccc(Cl)c(Cl)c2)c2ccccc21` (stereo not given), the growth in the assay with NCI-H23 lung was 91.2%; with NCI-H226 lung it was 92.2%; with NCI-H322M lung, 99.5%; with NCI-H460 lung, 104%; with HOP-92 NSCLC it was 58.1%; with NCI-H522 lung, 45%. Also, the growth in the assay on A549/ATCC NSCLC is 89.6%; in the assay on 786-0 renal, 79.9%; in the assay with COLO 205 colon it was 18.5%.
In the case of `COc1ccc2nc(NC(=O)Nc3c(F)cccc3F)sc2c1`, the growth in the assay with NCI-H23 lung is 105%; in the assay with NCI-H226 lung, 94%; with NCI-H322M lung, 99.5%; in the assay on NCI-H460 lung, 99.3%; in the assay with HOP-92 NSCLC, 93.1%; in the assay on NCI-H522 lung, 96.8%. For the same molecule, the growth in the assay on A549/ATCC NSCLC was 96.3%; in the assay on 786-0 renal, 94.3%; with COLO 205 colon, 125%.
For the molecule `CCN(CC)CC(O)CNc1ccnc2cc(Cl)c(Cl)cc12` (stereo not given), the growth is 102% with NCI-H23 lung; 84.9% in the assay on NCI-H226 lung; 92.1% in the assay on NCI-H322M lung; 100% with NCI-H460 lung; 53.4% in the assay with HOP-92 NSCLC; 94.1% in the assay with NCI-H522 lung. Moreover, the values for the growth in the assay on A549/ATCC NSCLC, in the assay on 786-0 renal and with COLO 205 colon were 101%, 86.1% and 78.1%, respectively.
For `Cc1[nH]nc2c(=S)[nH]c(=O)[nH]c12`, the growth in the assay with NCI-H23 lung was 103%; with NCI-H226 lung it was 94.3%; with NCI-H322M lung it was 103%; with NCI-H460 lung, 105%; with HOP-92 NSCLC, 87.9%; with NCI-H522 lung, 98.7%. In addition, the growth in the assay on A549/ATCC NSCLC was 100%; with 786-0 renal, 97.3%; in the assay with COLO 205 colon it was 109%.
Turning to `CC(C)C(C)C(N)C(=O)O` (stereo not given), the growth with NCI-H23 lung is 97.8%; in the assay on NCI-H226 lung, 102%; in the assay with NCI-H322M lung it was 99%; in the assay with NCI-H460 lung it was 109%; in the assay with HOP-92 NSCLC, 86.8%; in the assay on NCI-H522 lung it was 91.2%. The results for the growth in the assay with A549/ATCC NSCLC, with 786-0 renal and in the assay with COLO 205 colon were 104%, 92.8% and 108%, respectively.
On to `COC(=O)CCCCCCCCC(C)c1ccc(C(C)=O)cc1` (stereo not given), for which the growth is 99.9% with NCI-H23 lung; 104% in the assay on NCI-H226 lung; 121% in the assay on NCI-H322M lung; 108% with NCI-H460 lung; 113% in the assay on HOP-92 NSCLC; 101% in the assay with NCI-H522 lung. The growth in the assay with A549/ATCC NSCLC was 105%; with 786-0 renal it was 102%; in the assay with COLO 205 colon, 114%.
On to `COc1ccc(C2C=C(c3ccc(Cl)c(Cl)c3)N=C3SC(C)=CN32)cc1` (stereo not given), for which the growth was 92.2% with NCI-H23 lung; 86.5% in the assay with NCI-H226 lung; 98.7% in the assay with NCI-H322M lung; 101% in the assay on NCI-H460 lung; 98.7% in the assay on HOP-92 NSCLC; 77.3% with NCI-H522 lung. Further, the growth is 81.6% in the assay on A549/ATCC NSCLC, 90.7% with 786-0 renal and 104% in the assay with COLO 205 colon.
With `CCOC(=O)C1=C(Nc2ccc(OC)cc2)C(N)=NC1=N`, the growth was 52.6% in the assay on NCI-H23 lung; 42.9% with NCI-H226 lung; 50.2% in the assay on NCI-H322M lung; 22.2% in the assay with NCI-H460 lung; 48.4% with HOP-92 NSCLC; 42% in the assay on NCI-H522 lung. In addition, the growth in the assay with A549/ATCC NSCLC was 31.8%; in the assay with 786-0 renal, 59.3%; with COLO 205 colon, -10.1% (active).
`COc1cc(-c2nc3ccc(C)cc3[nH]2)ccc1OCC(=O)N=Nc1c(O)[nH]c2ccccc12`: the growth in the assay on NCI-H23 lung is -17.5% (active); with NCI-H226 lung, 112%; with NCI-H322M lung, -33.9% (active); in the assay with NCI-H460 lung, -70.5% (active); in the assay with HOP-92 NSCLC it was -12.7% (active); in the assay with NCI-H522 lung, -63.5% (active). Moreover, the growth is 8.54% (active) in the assay on A549/ATCC NSCLC, -93.5% (active) with 786-0 renal and -37.8% (active) in the assay on COLO 205 colon.
Turning to `CCc1c(C)[nH]c(=O)c(C(N)=O)c1C#N`, the growth with NCI-H23 lung is 107%; with NCI-H226 lung it was 117%; with NCI-H322M lung, 104%; in the assay with NCI-H460 lung, 106%; in the assay on HOP-92 NSCLC, 109%; in the assay on NCI-H522 lung, 80.5%. For the same molecule, the growth was 89.4% in the assay on A549/ATCC NSCLC, 96.2% in the assay on 786-0 renal and 110% with COLO 205 colon.
On to `CC1=CC2OC34COC3CC(OC(=O)C(F)(F)F)C4(C)C2(C)CC1` (stereo not given), for which the growth in the assay with NCI-H23 lung was 110%; in the assay with NCI-H226 lung, 98.7%; in the assay on NCI-H322M lung it was 96.1%; in the assay on NCI-H460 lung it was 104%; with HOP-92 NSCLC, 104%; in the assay with NCI-H522 lung it was 103%. The growth with A549/ATCC NSCLC is 97.8%; with 786-0 renal it was 101%; in the assay with COLO 205 colon, 99.7%.
`C/C(=N\NC(N)=S)C(C)(C)O`: the growth in the assay with NCI-H23 lung is 93.6%; in the assay on NCI-H226 lung, 89.2%; in the assay on NCI-H322M lung, 104%; with NCI-H460 lung it was 104%; in the assay with HOP-92 NSCLC, 88.1%; with NCI-H522 lung, 109%. Moreover, the growth with A549/ATCC NSCLC was 83.4%; in the assay on 786-0 renal, 96.3%; in the assay on COLO 205 colon, 119%.
Regarding `CCC(CCNc1cc(OC)cc2cccnc12)CN1C(=O)c2ccccc2C1=O` (stereo not given), the growth with NCI-H23 lung was 91.3%; in the assay with NCI-H226 lung, 98.9%; with NCI-H322M lung, 112%; in the assay with NCI-H460 lung it was 138%; with HOP-92 NSCLC, 93%; with NCI-H522 lung it was 87.5%. Further, the growth is 105% in the assay on A549/ATCC NSCLC, 104% with 786-0 renal and 113% in the assay with COLO 205 colon.
On to `COc1cc(-c2cc(-c3ccc(C)cc3)nc3nc(N)[nH]c(=O)c23)ccc1Oc1ccnc2cc(Cl)ccc12`, for which the growth with NCI-H23 lung was 107%; with NCI-H226 lung, 73.3%; in the assay with NCI-H322M lung it was 80.6%; in the assay with NCI-H460 lung, 96%; with HOP-92 NSCLC, 70.4%; in the assay with NCI-H522 lung, 92.5%. Besides, the figures for the growth in the assay on A549/ATCC NSCLC, in the assay on 786-0 renal and in the assay on COLO 205 colon were 78.7%, 98.1% and 107%, respectively.

The values above are taken from PubChem BioAssay (NCI).
